Bioassay records deposited in PubChem by National Center for Advancing Translational Sciences (NCATS).
The list is not random: actives were taken first. Their share in the collection is about 2.7%.
12-LOX inh = ALOX12 (human) lipoxygenase inhibition; Potency, µM (highest dose often 108 µM), for the others: top-dose activity change, negative = inhibition, actives largely listed as inhibitors; 1.1% of 580,000 active; P18054; purified 12hLO, xylenol orange hydroperoxide absorbance; note: potency is the fitted concentration of half-maximal effect; % is set by controls: 0 for no effect and ±100 for the full control effect
Target sequence (P18054 whole entry, looked up): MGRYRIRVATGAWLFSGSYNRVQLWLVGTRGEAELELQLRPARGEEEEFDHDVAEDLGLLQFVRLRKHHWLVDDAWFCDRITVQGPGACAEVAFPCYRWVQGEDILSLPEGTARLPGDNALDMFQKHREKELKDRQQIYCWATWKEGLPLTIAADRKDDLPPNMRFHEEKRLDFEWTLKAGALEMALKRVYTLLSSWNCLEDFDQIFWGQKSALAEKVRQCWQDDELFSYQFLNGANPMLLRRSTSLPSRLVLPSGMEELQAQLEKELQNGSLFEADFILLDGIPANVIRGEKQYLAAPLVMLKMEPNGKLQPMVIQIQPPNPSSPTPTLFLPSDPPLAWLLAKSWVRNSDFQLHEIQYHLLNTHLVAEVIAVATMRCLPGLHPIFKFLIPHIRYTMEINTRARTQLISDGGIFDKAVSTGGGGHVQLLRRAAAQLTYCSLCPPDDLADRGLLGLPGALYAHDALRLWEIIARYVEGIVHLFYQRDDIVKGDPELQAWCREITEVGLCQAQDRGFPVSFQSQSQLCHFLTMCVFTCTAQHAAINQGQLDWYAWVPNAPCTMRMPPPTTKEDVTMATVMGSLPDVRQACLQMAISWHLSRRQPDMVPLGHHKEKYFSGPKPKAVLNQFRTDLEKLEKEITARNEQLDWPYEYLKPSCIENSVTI
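Hydroperoxide product was detected by ferrous iron/xylenol orange as the 573 to 405 nm absorbance ratio. Arachidonic acid at 40 uM (final) was turned over for 30 min at room temperature by 150 nM human 12hLO, pH 7.0 Hepes buffer, after 15 min compound preincubation.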
Nrf2 ARE act = activates Nrf2 signaling; AREc32 ARE-luciferase reporter (MCF7-derived line), luminescence, 24 h; Potency, µM (highest dose often 46.1 µM), for the others: top-dose activation, actives largely listed as activators; 0.31% of 410,000 active; note: potency is the fitted concentration of half-maximal effect; % of control where 0% means no effect; nearly all actives have a fitted effect of over 65% in size
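ARE activation measured as luciferase luminescence (Steady-Glo, 30 min RT) in AREc32_Fluc cells after 24 hr compound exposure at 37 deg C, 5% CO2; cells seeded overnight at 1000/well in OPTI-MEM, 5% FBS.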
ERG Ets-DNA blk = blocks human ERG Ets domain binding to DNA | 0.028% of 370,000 active | fluorescence polarization, His-ERG Ets domain / labelled DNA | Potency, µM (titrated, usually from 76.9 µM), for inactives: at the top dose FP activity, negative = inhibition, hits mostly inhibitors; active = well fitted inhibition curve with a large enough effect in the polarisation, with a control signal flat; inconclusive = small, poorly fitted or top-dose-only effect, or effect the other way, or a change in a side signal; inactive = no such curve, though single readings can be large or run the other way; the % refers to the polarisation;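 note: polarization taken with two DNA probes labelled with fluorescein and Texas red; potency is the fitted concentration of half-maximal effect; % of control where 0% means no effect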
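His-tagged ERG Ets domain (1 uM in the protein solution; 300mM KCl, 50mM Tris-HCl, 1mM EDTA, 1mM DTT, pH 7.5) received compound, then a probe mix of 5 nM fluorescein-DNA and 100nM Texas-615-DNA. Fluorescence polarization was read for both dyes.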
LDHA block = inhibitors of human lactate dehydrogenase A; P00338; purified LDHA, NADH/diaphorase-resazurin fluorescence; stronger effect = lower value; activity change, % (values are at about 110 or 230 µM); 0.15% of 480,000 active; in the data active = activity change below about -30%; inconclusive = mostly about -25% to -30%;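 note: plate controls were DMSO wells for no effect and wells without enzyme for full effect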
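Resorufin fluorescence (ex540/em590), read at 0 and 20 min after diaphorase/resazurin addition, reports the NADH left after a 5 min room-temperature reaction of 2 nM human LDH5 with 0.06 mM NADH and 0.2 mM pyruvate.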
A549 viability = A549 cytotoxicity, counter-screen for Nrf2 inhibitors; A549 ARE-Fluc cells, CellTiter-Fluor viability, 18-24 h; Potency, µM (highest dose often 46 µM), for the others: at the highest dose activity change, negative = cytotoxicity, usual class: inhibitors; 0.16% of 390,000 active; note: potency is the fitted concentration of half-maximal effect; % is set by controls: 0 for no effect and ±100 for the full control effect
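Cytotoxicity counterscreen: CellTiter-Fluor fluorescence was measured in A549 ARE_Fluc cells after 18-24 h of compound exposure in a concentration series. The subsequent BugLite luminescent read reports ARE-luciferase activity.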
Nrf2 block = inhibitors of Nrf2 signaling; A549 ARE-Fluc reporter, luciferase luminescence, 18-24 h; Potency, µM (top dose mostly 46 µM), for inactives: at the highest dose activity change, negative = inhibition, most hits filed as inhibitors; 2.1% of 360,000 active; AID 504444; note: potency is the fitted concentration of half-maximal effect; % is set by controls: 0 for no effect and ±100 for the full control effect; nearly all actives have a fitted effect of over 60% in size
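A549 ARE_Fluc cells (5000/well, 5% FBS OPTI-MEM) pre-incubated 2 h, then treated with compounds 18-24 h at 37C/5% CO2 in concentration-response. CellTiter-Fluor viability read first; BugLite luciferase luminescence after 15 min at room temperature gives Nrf2 activity.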
* hit, by the source's call; ? = inconclusive; . = not tested or not shown; ! = repeats disagree; [ ] = dose if it differs, or a comment. Unless noted, calls come from the whole dose curve; as a rule, active = well fitted curve in the direction sought with a large enough effect; inconclusive = small, poorly fitted or top-dose-only effect, or another doubt; inactive = no such curve, though single readings can be large; an effect the other way counts as inactive or inconclusive.

SMILES | 12-LOX inh | Nrf2 ARE act | ERG Ets-DNA blk | LDHA block | A549 viability | Nrf2 block
Cc1ccc2cccc(NC(=S)NC(=O)c3ccccc3)c2n1 | ? | 3.98µM* | 4.1% | 10.1 | -17.6% | -10.4%
Cc1ccc2nc(NC(=O)CSCC(=O)OCC(=O)c3ccc(Br)cc3)sc2c1 | 0.0% | -3.2% | 7.4% | -1.3 | -3.8% | 18.4µM*
COc1ccccc1N1C(=O)C(Cl)=C(Nc2ccccc2O)C1=O | ? | 12.6µM* | -4.5% | 9.7 | 1.2% | 12.1%
CCN1/C(=C/c2ccc3ccccc3[n+]2CCCS(=O)(=O)[O-])C=Cc2cc(C)ccc21 | 44.7µM* | -0.2% | 114.9% | ? | ? | -18.6%
C=CCN1C(=O)S/C(=C/c2cn(CC(=O)O)c3ccccc23)C1=O | 31.6µM* | . | . | -3.1 | . | .
Cc1ccc(-n2nc(C)c([C@@H]3C=C[C@@H](NC(=O)NCc4ccccc4)C3)c2C)cc1Cl | -21.1%[176 µM] | . | . | . | . | .
O=C(CSc1nccc(-c2cccs2)n1)Nc1ccc(Cl)cc1 | 182.7% | ? | 0.5% | -10.8 | 21.7% | 0.5%
O=C(O)c1cc(=O)c2ccccc2[nH]1 | 12.6µM*! | 1.2% | 15.5% | 7.9 | 23.7% | 7.3%
CCOc1ccccc1CN1CCC2(CCN(Cc3ccc(F)cc3)CC2)Oc2ccccc21 | 31.6µM* | . | . | . | . | .
Nc1ccccc1C(=O)NCC(F)(F)F | -23.4% | . | . | -3.6 | . | .
Cc1cccc(OCC(=O)Nc2ccc(N3CCN(C(=O)c4ccco4)CC3)cc2)c1 | 4.2%[57.4 µM] | 0.3% | 9.6% | -1.9 | -6.5% | 20.6µM*
CC(=O)c1cccc(OCc2coc(-c3cccc(F)c3)n2)c1 | -21.5% | . | . | -1.4 | . | .
O=C(Nc1ccc(S(=O)(=O)N2CCc3ccccc32)cc1)c1ccco1 | ? | 6.9% | -6.3% | -2.2 | -0.5%[1.84 µM] | 23.1µM*
O=S(=O)(Nc1cccc2ccccc12)c1cccs1 | -13.4% | 0.4% | 6.2% | 2.0 | -0.6% | 5.9%
CC(C)(C)N=Cc1cc(Br)ccc1O | 56.2µM* | . | . | -2.6 | . | .
CCOc1ccccc1NC(=O)C(NCCN(C)C)c1ccccc1 (stereo not drawn) | 4.2% | -1.3% | 11.7% | -41.1* | 2.9% | 23.5%
O=C(O)c1ccc(NC2=C/C(=N/S(=O)(=O)c3ccccc3)c3ccccc3C2=O)cc1 | ? | -2.7% | 8.9% | 51.9 | -13.9% | 12.4%
O=C(NC(=S)NCCC1=CCCCC1)c1ccco1 | 44.7µM* | 26.3% | -10.7% | -9.2 | 0.2% | ?
Cc1ccc(-n2cnnn2)cc1NC(=O)c1sccc1C | ? | . | . | 0.4 | . | .
N#Cc1ncn(CCC(=O)Nc2c(Cl)cccc2Cl)n1 | 58.1% | . | . | -3.5 | . | .
O=C(CCN1CCOCC1)c1ccc2c(c1)OCCO2 | 40.8% | ? | 0.4% | -0.5 | -1.6% | -6.0%
C[C@H](CO)N1C[C@H](C)[C@@H](CN(C)C(=O)c2cnccn2)Oc2cc(C#CCC3CCCC3)ccc2S1(=O)=O | 35.5µM* | 3.0% | . | 6.7 | . | .
CC(=O)NC1(C)CCCN(Cc2cccc(-c3c(C)noc3C)c2)C1 (stereo not drawn) | 39.8µM* | . | . | . | . | .
CC1CCN(C(=S)c2cn(Cc3cccc(F)c3)c3ccccc23)CC1 | 44.7µM* | 0.2% | 13.0% | -4.0 | -1.0% | -25.7%
Cc1ccc(C2=NC(C(F)(F)F)(C(F)(F)F)c3c(n(-c4ccccc4)c(=O)[nH]c3=O)N2)cc1 | 35.4% | . | . | 4.0 | . | .
SMILES | 12-LOX inh | Nrf2 ARE act | ERG Ets-DNA blk | LDHA block | A549 viability | Nrf2 block
Clc1ccc(Oc2ccc3nnnn3n2)c(Br)c1 | 11.5% | . | . | -2.5 | . | .
COc1ccc(/C=C2/SC(=S)N(CCCC(=O)Nc3cccc(O)c3)C2=O)cc1 | -22.1% | 22.9% | 13.2% | -6.8 | 4.3% | ?
FC(F)(F)c1ccc(/C=N/Nc2ccc(Cl)cc2)cc1 | 7.08µM* | . | . | -1.3 | . | .
c1ccc(NC2(c3nnnn3-c3ccccc3)CCCCC2)cc1 | ? | . | . | 2.9 | . | .
CCOc1cccc(C2CC(=O)Nc3cc4c(cc32)OCCO4)c1 (stereo not drawn) | -22.8% | -1.0% | 0.6% | -7.3 | -7.8% | 14.6µM*
Cc1cc(C(=O)NC(C)c2cccc(C(F)(F)F)c2)c(C)o1 (stereo not drawn) | ? | . | . | 1.3 | . | .
C/C(O)=C\c1nc2ccccc2oc1=O | 0.0% | 15.8µM* | -1.6% | 13.6 | -5.7% | -7.6%
CSc1ccccc1NC(=O)CN(C)Cc1ccc(Br)cc1 | -1.6% | 0.6% | -1.8% | -2.6 | 0.0% | ?
Cc1ccc(C(=O)NC(Nc2cccc(C(F)(F)F)c2)C(Cl)(Cl)Cl)cc1 (stereo not drawn) | -86.5% | . | . | 16.1 | . | .
COc1cccc(C(=O)Nc2nc(-c3ccc4c(c3)OCO4)cs2)c1 | -20.5% | 3.9% | 4.1% | -4.5 | -22.6% | 13µM*
COc1ccc(C2CC(=O)Nc3nc(N)sc32)cc1OCc1ccccc1Cl (stereo not drawn) | 1.12µM* | . | . | 69.3 | . | .
Cc1cnc(CNc2ccnc(-c3ccc(C(=O)N(C)C)cc3)n2)cn1 | 35.5µM* | . | . | . | . | .
CC1=C(C(=O)OCC2CCCO2)C(c2ccccc2OC(C)C)C2=C(CC(c3ccco3)CC2=O)N1 (stereo not drawn) | -5.3% | -0.3% | 1.9% | 1.5 | 7.0% | 6.9%
CCN=c1scc(C)n1/N=C/c1ccsc1 | -0.2% | 7.08µM* | 12.0% | -4.9 | -1.7% | ?
Cc1cnc(C(=O)Nc2ccc(OC(F)(F)F)cc2)cn1 | 7.0% | 1.8% | -3.0% | -4.0 | -16.4% | -27.4%
O=C1CC(c2cccc(Oc3ccccc3)c2)NC(=O)N1 (stereo not drawn) | 1.7% | 0.1% | -18.1% | -7.0 | 0.5% | 0.0%
CCCn1c(=O)n(CC(=O)Nc2ccccc2OCC)c(=O)c2c1nc(C)n2CCOC | 19.8% | . | . | -5.9 | . | .
N#CC1=C2SCN(c3ccccc3)CN2C(=O)CC1c1c(Cl)cccc1Cl (stereo not drawn) | 3.16µM* | 7.3% | -9.4% | -2.7 | 2.1% | 23.1%
COc1ccc(OC)c(C(c2nnnn2CCc2ccccc2)N2CCN(c3ccccc3)CC2)c1 (stereo not drawn) | 0.0% | -0.5% | 0.1% | -5.8 | -9.4% | ?
O=C(O)c1ccc(-n2cccc2/C=C2\NC(=O)N(Cc3ccccc3)C2=O)cc1 | . | . | . | -14.7 | . | .
CC(C(=O)N1CCCc2ccccc21)N1CCN(c2ccccn2)CC1 (stereo not drawn) | -27.7% | -0.2% | 11.5% | -38.1* | 7.0% | -8.2%
